# NR3A LBD binder: binders of NR3A ligand-binding domain, primary screen, biophysical, differential scanning fluorimetry, uHTS; Glutamate receptor ionotropic, NMDA 3A (GRIN3A) ligand-binding domain; NR3A LBD differential scanning fluorimetry, Tm shift; 0% = protein alone, 100% = glycine-bound protein; Tm shift relative to glycine control, % at 25 µM; 2.5% of 340,000 active; AID 1259313, 2017;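 active means melting temperature shift of at least 10% of the positive control shift, at one fixed dose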
# CRFR2-BP antag: antagonists of CRF-BP/CRF-R2 complex, primary screen, cell-based, HEK293, calcium dye fluorescence, uHTS; CRF-induced calcium fluorescence; inhibition, % at 11.8 µM; 0.59% of 350,000 active; AID 588475, 2011;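 active means inhibition of the ligand-induced calcium signal above about 50% at the single tested concentration, limit read from the data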
# ANO1 activ: TMEM16A chloride channel activators or potentiators, primary screen, cell-based, HTS; Anoctamin-1 (Mus musculus), Q8BHY3; HEK293 TMEM16A/YFP-H148Q/I152L, iodide quench fluorescence; stronger effect = lower value; B-score at 10 µM; 0.3% of 340,000 active; AID 623877, 2012;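 active means fluorescence-ratio B-score plate-corrected deviation score at least 3 library SD below zero, with starting fluorescence score within 5 deviations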;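 further: channel opened by trigger with iodide after compound preincubation; score built on the fluorescence ratio of max minus min over baseline; more negative score means more quench and so TMEM16A activation or potentiation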
# TMEM16A inh: TMEM16A chloride channel inhibitors, primary screen, cell-based, HTS | 1.2% of 310,000 active | HEK293 TMEM16A/YFP iodide influx fluorescence, ionomycin | AID 588511, 2011 | Anoctamin-1 (Mus musculus), Q8BHY3 | normalized B-score (activity score, 25-100; higher = stronger inhibition) at 10 µM;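 active means ratio plate-corrected score three or more library SD toward inhibition, starting fluorescence score within five deviations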;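 further: score derived from kinetic fluorescence span divided by baseline fluorescence per well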
# MPTP block: mitochondrial permeability transition pore inhibitors, primary screen, biochemical, isolated mouse mitochondria, absorbance; Ca2+ swelling absorbance, 30 min; inhibition, % at 10 µM; 1.4% of 360,000 active;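 active means inhibition of 50% or more, scaled per plate between neutral and stimulator controls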;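 further: 0% = DMSO wells given calcium and 100% = 1 mM EGTA wells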
# CRFBP-R2 agonist: agonists of CRF-BP/CRF-R2 complex, primary screen, cell-based, HEK293, calcium dye fluorescence, uHTS. CRF-binding protein / CRF receptor 2 complex (human). calcium dye fluorescence (FLIPR); percent of saturating CRF peptide response. activation, % at 13.2 µM. 0.46% of 350,000 active;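 active means activation of at least 50%, plus an integration ratio under a set limit after plate pattern correction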;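 further: plate controls were neutral control wells without compound for no effect and CRF at EC100 for full effect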
# Starred values were filed as active, the others as inactive; i = inactive; x = no result given. A selection: hits, their analogues and other compounds. The true share with any hit is near 5.1%.
SMILES,NR3A LBD binder,CRFR2-BP antag,ANO1 activ,TMEM16A inh,MPTP block,CRFBP-R2 agonist
O=C(COC(=O)CN1C(=O)c2ccccc2C1=O)NC1CCCCC1,0,-35,i,i,-1,-1
CSc1ccc(NC(=O)Nc2ccccc2C(N)=O)cc1,10*,-10,i,i,0,2
OC(C#CCN1CCCCCC1)(c1ccccc1)c1cccnc1 (stereo unspecified),-1,117*,i,i,0,-1
CC12CCCc3c(O)cc(=O)n(c31)-c1ccccc12 (stereo unspecified),21*,-2,i,i,-2,0
CC(C)OC(=O)c1c2c(n3ccccc13)C(=O)c1ccccc1C2=O,-9,-165,i,i,7,182*
Cn1ccc2c(-c3ccc4c(c3)OCCO4)cc3c(c21)C1CCC3O1 (stereo unspecified),x,x,x,x,-1,x
COc1cccc(N2CC(C(=O)Nc3nnc(SCC(=O)Nc4ccc(NC(C)=O)cc4)s3)CC2=O)c1 (stereo unspecified),3,10,i,i,-2,1
CCCCNC(=O)C1(C)CCCCN1C(=O)c1cc(C#N)cs1 (stereo unspecified),x,x,x,x,0,x
COc1cc(C(=O)NCCC(=O)NCc2c(F)cc(F)cc2F)cc(OC)c1OC,1,9,i,i,2,-1
COc1cc(/C=N/NC(=O)COc2ccc(Cl)cc2)ccc1OS(=O)(=O)c1ccc(C)cc1,12*,-2,i,i,6,1
CCOC(=O)c1cnc2ccc(OCC)cc2c1NCc1ccccc1,15*,-13,i,100*,11,-1
COc1ccc([C@H]2C[C@@H](O)[C@H](n3cc(-c4ccc(F)cc4)nn3)CN2CC2CCCCC2)cc1,x,0,x,x,-2,2
Cc1ccc(Cn2nnc(C(=O)Nc3cccc(C)c3C)c2N)cc1,1,-103,i,i,11,105*
Cc1ccccc1/C=C/C(=O)N1CCOCC1,-2,6,i,i,-3,-1
COc1cccc(-c2noc(C(C)n3nc(C)c([N+](=O)[O-])c3C)n2)c1 (stereo unspecified),14*,17,i,i,4,1
CCOC(=O)C1=C(COC(=O)c2ccccc2OC(F)F)NC(=O)NC1C (stereo unspecified),2,-9,i,i,-1,-1
O=C(N/N=C/c1c[nH]c2ccccc12)c1cc(-c2ccc(-c3ccccc3)cc2)n[nH]1,20*,5,i,i,2,-1
Cc1ccc(C(=O)CC(=O)c2cc(Cl)ccc2O)cc1,11*,-82,i,i,18,68*
O=S(=O)(c1ccc2nc(Nc3ccccc3)ccc2c1)N1CCCCC1,30*,-21,i,i,-1,1
Cc1n[nH]c(=S)n1/N=C/c1ccccc1OCc1ccc(Cl)cc1Cl,16*,9,i,i,2,1
O=C(Nc1ccc(N2CCOCC2)c(Cl)c1)c1cccc(F)c1,12*,-2,i,i,-1,-2
C=CCCC(=O)Nc1nc(C)c(-c2csc(Nc3ccc(Cl)cc3Cl)n2)s1,12*,-20,i,i,0,1
CCC(CC)C(=O)Nc1cccc(C(=O)Nc2ccc(S(N)(=O)=O)cc2)c1,0,-7,i,i,-2,0
O=C(/C=C1\SC(=O)N(CC(=O)Nc2ccc(F)cc2)C1=O)Nc1ccc(Cl)cc1,27*,10,i,i,-1,0
CCn1c(CCl)nc2cc(S(=O)(=O)N3CCOCC3)ccc21,0,17,x,x,0,1
SMILES,NR3A LBD binder,CRFR2-BP antag,ANO1 activ,TMEM16A inh,MPTP block,CRFBP-R2 agonist
Clc1nc(Nc2ccccc2)nc(Nc2ccccc2)n1,18*,-60,i,i,2,0
C=CCN(c1ccccc1)S(=O)(=O)c1cccc(C(=O)OCC(=O)NC2CC2)c1,-1,15,i,i,0,0
COc1ccc(C(=O)NC(=S)Nc2ccc(S(N)(=O)=O)cc2)cc1,-4,19,i,i,-1,5
COc1ccc(NC(=O)c2cc(-c3ccccc3)oc2C)cc1,18*,-22,i,i,6,-1
CCCn1c(=O)c2ccccc2n2c(SCCOc3ccc(C)cc3)nnc12,0,7,i,i,3,0
O=C(C1CCCCC1)N1C[C@@H](O)[C@H](n2cc(-c3ccc(F)cc3)nn2)C[C@@H]1c1ccccc1,x,-11,x,x,-1,-1
CCCCN(C=O)c1c(CC)nc2c(OCC3CCCCC3)cccn12,x,x,x,x,2,x
CCOC(=O)c1sc2nc(C)nc(N3CCCCC3C)c2c1C (stereo unspecified),2,-38,i,i,2,4
Nc1ccn([C@@H]2O[C@H](C(=O)Nc3cc(C(F)(F)F)cc(C(F)(F)F)c3)[C@@H](O)[C@H]2O)c(=O)n1,x,x,x,x,2,x
COc1ccc(Nc2nc(-c3cccc(OC)c3O)nc3ccccc23)cc1,11*,-10,i,i,1,2
COc1ccc(-n2c(C)cc(C(=O)CN3C(=O)NC4(CCCc5sccc54)C3=O)c2C)cc1 (stereo unspecified),-2,-17,i,i,6,0
Cc1cc(-n2c(SCC(=O)Nc3ccc(Br)cc3)nc3n[nH]c(C)c3c2=N)ccc1Cl,20*,-6,i,i,3,1
NNC(=O)c1cccn(Cc2ccc(Cl)cc2Cl)c1=O,1,20,-7.2*,i,-1,4
O=C(O)c1cccc(NC(=O)c2cn(-c3ccccc3)nc2-c2cccc(Br)c2)c1,15*,-3,i,i,1,0
CN(C(=O)CSc1nc2sc3c(c2c(=O)n1C)CCC3)C1CCS(=O)(=O)C1 (stereo unspecified),2,9,i,x,2,-1
O=C1NC(=O)N2CCSC2(Cc2ccccc2)N1 (stereo unspecified),-2,-16,i,x,-2,1
O=C(NNC(=O)c1cccc2ccccc12)c1ccc(Cl)cc1Cl,23*,-11,i,x,0,-3
Cc1ccc(N/N=C/c2c(C)c(C#N)c(=O)n(C)c2O)cc1C,-6,3,i,x,24,1
CCCN1C(=O)/C(=C/c2ccc(N3CCOCC3)cc2)NC1=S,-29,-247,i,i,-1,171*

# Assay outcomes deposited in PubChem by several laboratories.
